Here are results for 101 molecules from PubChem BioAssay AID1220 (Sanford-Burnham Center for Chemical Genomics, 2008).

The structures appear in SMILES notation. The whole screen tested about 190,000 compounds, of which about 1,300 (0.68%) were called active. This excerpt belongs to a sample that is enriched for actives. A number with no mark means an inactive call. No stated cut-off is given here; in the data, active means inhibition above about 50%; inactive means the rest.

By inhibition is commonly meant the change of the read-out against control, counted positive when it falls.

Mannose-6-phosphate isomerase (Homo sapiens), sequence (P34949 whole entry, looked up): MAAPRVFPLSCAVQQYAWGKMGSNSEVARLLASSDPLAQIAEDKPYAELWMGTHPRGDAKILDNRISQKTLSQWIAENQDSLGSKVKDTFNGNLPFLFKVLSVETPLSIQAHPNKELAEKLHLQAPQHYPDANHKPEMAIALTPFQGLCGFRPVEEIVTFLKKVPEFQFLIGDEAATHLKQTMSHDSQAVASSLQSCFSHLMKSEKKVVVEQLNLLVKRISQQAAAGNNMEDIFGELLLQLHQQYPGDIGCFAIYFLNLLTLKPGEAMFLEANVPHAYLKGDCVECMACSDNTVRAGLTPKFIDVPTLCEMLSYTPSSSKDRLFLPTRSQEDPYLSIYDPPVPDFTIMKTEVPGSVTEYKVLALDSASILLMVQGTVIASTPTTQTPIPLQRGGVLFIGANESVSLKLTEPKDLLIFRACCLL

This experiment has as its target Mannose-6-phosphate isomerase (Homo sapiens) (UniProt P34949). Description: human PMI inhibitors, high substrate, primary screen, biochemical, fluorescence intensity, high mannose 6-phosphate (AID 1220). The following applies: recombinant PMI enzyme, coupled fluorescence intensity; at 20 µM; active compounds read high.
`C=CCN(CC=C)C(=S)Nc1ccc(OC)c(OC)c1`: the inhibition was 20.1%.

With `Cc1ccc(NCc2nnc(SCC(=O)NCc3ccco3)n2CC2CCCO2)c(C)c1` (stereo unspecified), the inhibition was 8%.

In the case of `CN(Cc1cc([N+](=O)[O-])c2cccnc2c1O)C1CCCCC1`, the inhibition is 51.8% (active).

`CN=C(Nc1cccc(OC)c1)SC1CC(=O)N(c2ccc(C(=O)O)cc2)C1=O` (stereo unspecified): the inhibition is 8.7%.

For `c1ccc(N2CCN(c3cnc4ccccc4n3)CC2)cc1`, the inhibition is 5%.

For `Cc1cc(C)nc(SCc2ccc(C(=O)N/N=C/c3cccc(O)c3O)cc2)n1`, the inhibition was 55% (active).

Consider `CC1=CC(C)(C)N(C(=O)CSc2ncn[nH]2)c2ccccc21`, for which the inhibition is -9.5%.

In the case of `CCOC(=O)c1nn(-c2ccccc2)c(C(=O)OCC)c1N`, the inhibition is 10.9%.

Take `COc1cc(OC)cc(-c2nc(-c3cccs3)no2)c1`: the inhibition is 10.1%.

Consider `O=C(Nc1ccc(N2CCOCC2)cc1)c1ccccc1SCC(=O)N1CCCC1`, for which the inhibition was 4.1%.

As to `O=C1OC(Nc2cc(Br)cc3cccnc23)c2ccccc21` (stereo unspecified), the inhibition is 50.7% (active).

`Cc1ccc(-n2nc3ccc(N)cc3n2)cc1`: the inhibition was 31.3%.

For the molecule `COc1ccc(CN2CCNC(=O)C2CC(=O)N2CCCCO2)c(OC)c1` (stereo unspecified), the inhibition is 27.5%.

On to `COc1ccccc1CNc1nc2nc3c(c(=O)n2[nH]1)CCC3`, for which the inhibition was 4.2%.

Regarding `O=S(=O)(/N=C/c1c(O)ccc2ccccc12)c1cccs1`, the inhibition is 27.7%.

As for `COc1cc(C2CC(=O)N3CN(Cc4ccco4)CSC3=C2C#N)ccc1OCc1ccccc1` (stereo unspecified), the inhibition was 74.4% (active).

`O=S(=O)(NCCNc1ncc(C(F)(F)F)cc1Cl)C(F)(F)F`: the inhibition was 6.3%.

Consider `CCN1CCN(CCOCCOc2ccccc2-c2ccccc2)CC1`, for which the inhibition is -4.3%.

Regarding `COc1ccc(Nc2ccccc2N)cc1`, the inhibition is 3.8%.

As for `CCCc1ccc(-c2cc(N)n[nH]2)cc1`, the inhibition was -0.8%.

`O=C(NC1CC1)C1=C[C@H](c2csc3ccccc23)C[C@H](OCCCCO)O1`: the inhibition was 1.4%.

Turning to `CN(C)S(=O)(=O)c1ccc(NC(=S)NC(=O)Cc2ccccc2)cc1`, the inhibition is -3.1%.

Regarding `CCc1ccccc1NC(=O)c1cccc(Oc2ccc([N+](=O)[O-])cc2Cl)c1`, the inhibition is 6.1%.

On to `CC(=O)n1cc([C@@H]2C=C(C(=O)NCc3ccccc3)O[C@H](OCCCCO)C2)c2ccccc21`, for which the inhibition is 50.3% (active).

On to `COc1ccc(/C=C/C(=O)c2ccc(OC)cc2OC)cc1`, for which the inhibition was 2.1%.

On to `CC(=O)N(C)C1=C(N2CCOCC2)C(=O)c2ccccc2C1=O`, for which the inhibition is 33.1%.

Regarding `COc1cccc(CN2CCNC(=O)C2CC(=O)NCCn2cccn2)c1OC` (stereo unspecified), the inhibition was 16.7%.

Regarding `CC(C)N(C(=O)CSc1nnc(CNc2ccc(F)cc2)o1)C(C)C`, the inhibition was 17%.

Turning to `CCn1c(SCC(=O)N/N=C/C=C/c2ccco2)nnc1-c1ccc(OC)cc1`, the inhibition was 52.6% (active).

For `COc1ccc([N+](=O)[O-])cc1NC(=O)CC(c1ccccc1)c1ccccc1`, the inhibition was 7.4%.

`Cc1coc2c1c(C)cc1oc(=O)c(Cc3ccccc3)c(C)c12`: the inhibition is -11.6%.

For the molecule `CCOC(=O)Cc1c(C)c2c(O)cc(O)cc2oc1=O`, the inhibition is 33.5%.

On to `S=c1[nH]ncc2ccccc12`, for which the inhibition was -67.9%.

For `O=C(Cc1c(Cl)cccc1Cl)OCC(=O)N1CCc2ccccc2C1`, the inhibition was -1%.

Take `O=C(c1cccc(F)c1)N1CCN(c2ccc([N+](=O)[O-])c3cccnc23)CC1`: the inhibition was 62.3% (active).

`COc1ccc(-c2nn(CCC#N)cc2/C=N/O)cc1OC`: the inhibition is 10.3%.

For the molecule `Cc1ccc(N2C(=S)SC3CS(=O)(=O)CC32)cc1` (stereo unspecified), the inhibition is -0.7%.

`COc1ccccc1C(=O)Nc1cc2cc(Cl)ccc2oc1=O`: the inhibition was -8%.

For `Cc1ccc(C)n1-c1cc(S(=O)(=O)N2CCOCC2)ccc1N1CCCC1`, the inhibition is 17%.

For the molecule `CNC(=S)N1N=C(c2ccccc2)CC1c1ccccc1Cl` (stereo unspecified), the inhibition was 1%.

On to `O=C1S/C(=C/c2ccc(N3CCOCC3)o2)C(=O)N1Cc1c(F)cccc1Cl`, for which the inhibition is 5.6%.

For `NC(=O)COC(=O)c1cccc(NS(=O)(=O)/C=C/c2ccccc2)c1`, the inhibition is 4.6%.

With `O=C(O)c1ccccc1OC(=O)C12CC3CC(CC(C3)C1)C2`, the inhibition is 2.3%.

For `CCOCCCN1CN(Cc2ccccc2)CNC1=S`, the inhibition was -6.2%.

With `O=c1[nH]c(Cc2ccccn2)nc2scc(-c3ccccc3Cl)c12`, the inhibition was -108%.

For the molecule `COc1ccc(NC(=O)NS(=O)(=O)c2ccc(C)cc2)c(OC)c1`, the inhibition was 57.2% (active).

Consider `CCc1ccccc1N1CC23C=CC(O2)C(C(=O)OCC(C)C)C3C1=O` (stereo unspecified), for which the inhibition was 7.8%.

Consider `COc1ccc(NC(=O)CC2C(=O)N(C)C(=S)N2CCc2ccccc2F)cc1` (stereo unspecified), for which the inhibition was 8.1%.

As to `O=C(O)[C@H]1CCCC[C@H]1C(=O)Nc1cc([N+](=O)[O-])ccc1F`, the inhibition is -7.1%.

For the molecule `CC(=O)Oc1c(C)cc(O)c2ccccc12`, the inhibition was 19.2%.

With `CCN1CCCc2cc(CN(CCN3CCOCC3)C(=S)Nc3ccc(OC)c(OC)c3)ccc21`, the inhibition is 22.3%.

Regarding `Cc1cc(N2C(=O)CCC2=O)ccc1NC(=O)c1cccs1`, the inhibition was -1.9%.

`C=CCn1c(N)c(C(=O)NCC2CCCO2)c2nc3ccccc3nc21` (stereo unspecified): the inhibition is 57% (active).

Consider `COCCn1c(=O)c2c(nc3n2CCN3c2ccc(C)cc2)n(C)c1=O`, for which the inhibition was 0.4%.

Turning to `COc1ccc(NC(=O)c2ccc(-n3cccn3)nc2)cc1`, the inhibition is 0.8%.

For the molecule `O=C(NC1CCCC1)C(c1cc2c(cc1[N+](=O)[O-])OCO2)N1CCCC1` (stereo unspecified), the inhibition was 23.9%.

`Cc1ccn2cc(C(=O)Nc3nnc(C)s3)nc2c1`: the inhibition was 51.4% (active).

On to `COc1ccc(/C=N/NC(=O)c2cc(C)n(-c3ccccc3)c2C)cc1OC`, for which the inhibition was 9.5%.

For `Nc1ccc2oc(C3CCCCC3)nc2c1`, the inhibition was 64% (active).

On to `CCCCN(C)C1=CC2=CC(=C(C#N)C#N)CCC2CC1` (stereo unspecified), for which the inhibition is 51.1% (active).

Consider `COc1ccc(NC(=S)Nc2ccc(OC(F)F)cc2)cn1`, for which the inhibition is 58.2% (active).

As for `CCOC(=O)c1cnc(SC2CC(=O)N(c3ccc(C)cc3)C2=O)nc1N` (stereo unspecified), the inhibition is -5.1%.

For `COc1ccccc1-c1nc2cc3ccccc3cc2nc1-c1ccccc1OC`, the inhibition is 50.1% (active).

As to `Cc1ccc2nc(/C(C#N)=C\c3ccc(N4CCOCC4)o3)[nH]c2c1`, the inhibition is 59.9% (active).

`COC(=O)c1nn(-c2ccc(C)cc2)ccc1=O`: the inhibition was -2.7%.

As to `COc1cccc2c(=O)c3cccc(N)c3[nH]c12`, the inhibition was 65.6% (active).

Turning to `Cc1ccc(C(C(=O)NCc2ccco2)N(C(=O)Cc2cccs2)c2cccnc2)cc1` (stereo unspecified), the inhibition is -5%.

In the case of `O=C(NC(c1ccccc1)c1cc(Cl)c2cccnc2c1O)c1cccnc1` (stereo unspecified), the inhibition was 23.4%.

As to `COc1ccc(S(=O)(=O)N(CC(C)C)CC(C)C)c2cccnc12`, the inhibition is 10.4%.

Turning to `CCNc1nc(NC(C)C)nc(N(n2cnnc2)S(=O)(=O)c2ccc(C)cc2)n1`, the inhibition was 5.3%.

Turning to `NC(=O)C1(N2CCCCC2)CCN(CC(=O)Nc2cc(Cl)ccc2Cl)CC1`, the inhibition was 7.2%.

Turning to `CCOc1cc(NC(=O)C2CCCO2)c(OCC)cc1NC(C)=O` (stereo unspecified), the inhibition is 6.8%.

Regarding `COc1ccc(Cc2nc(-c3ccc(-n4cccc4)cc3)no2)cc1`, the inhibition was -0.1%.

For the molecule `Cc1ccccc1CSCC(=O)c1c(N)n(C)c(=O)n(C)c1=O`, the inhibition was 6.8%.

For `CCOC(=O)c1c(NC(=O)CN2CCCc3ccccc32)sc(C)c1CC`, the inhibition is 7.2%.

With `CC1CCCN(C(C(=O)NC2CCCCC2)c2cc3c(cc2[N+](=O)[O-])OCO3)C1` (stereo unspecified), the inhibition is 41.4%.

`CCN1CCN(C(c2cccs2)C(C)NC(=O)NC2CCCCC2)CC1` (stereo unspecified): the inhibition was 6%.

Regarding `N#CC1=C2SCN(Cc3ccccc3)CN2C(=O)CC1c1cccs1` (stereo unspecified), the inhibition is 67.2% (active).

On to `COc1ccc(/C=C2\CC/C(=C\c3ccc(OC)cc3OC)C2=O)c(OC)c1`, for which the inhibition is 13.5%.

Turning to `COc1ccccc1NC(=O)NCC(c1ccco1)N1CCCCC1` (stereo unspecified), the inhibition is 0.2%.

`CCNc1nc(Cl)nc(NCCOc2ccc(C)cc2)n1`: the inhibition was 0.4%.

As for `CCOC(=O)c1nn(-c2ccc(F)cc2)c(=O)c2c(N)scc12`, the inhibition is 62.3% (active).

In the case of `COc1ccc(C(=O)CCN2CCN(c3ccccc3F)CC2)cc1`, the inhibition is 17.7%.

`COc1ccc(NC(=O)Nc2cc(NC(=O)Nc3ccc(OC)cc3)c(C)nc2C)cc1`: the inhibition is -8.6%.

Turning to `CC1=Nc2ncnn2C(c2ccccc2)/C1=N\O` (stereo unspecified), the inhibition was -9.4%.

As for `CN1C(=O)CC(Nc2cccc3cccc(N)c23)C1=O` (stereo unspecified), the inhibition is 49.7%.

Regarding `O=C(Nc1ccccc1)C1=C[C@H](c2ccc3c(c2)OCO3)C[C@H](OCCCCO)O1`, the inhibition is 12.1%.

For `CCN(CC)c1ccc(N=Cc2cc(Br)ccc2O)cc1`, the inhibition was 63.1% (active).

Take `O=[N+]([O-])c1ccc(COc2cccc(CNc3ccc(F)cc3)c2)cc1`: the inhibition is -3.6%.

As to `Cc1ccc(/C=C(/C#N)C(=O)NC(=O)Oc2ccccc2)cc1`, the inhibition is 3.4%.

Regarding `COc1cc(C(=O)NCC(C)C)cc(OC)c1OC`, the inhibition was -10.5%.

Turning to `C#Cc1ccc([C@H]2C=C(C(=O)O)O[C@@H](OCc3ccc(CO)cc3)C2)cc1`, the inhibition was 9.9%.

For `Oc1ccc(-c2csc(-c3c[nH]c4ccccc34)n2)c(O)c1`, the inhibition is -4.2%.

As to `N#Cc1c(NC(=O)CSc2nnc(-c3ccccc3)o2)sc2c1CCCC2`, the inhibition is 4.2%.

In the case of `S=C(Nc1ccc2c(c1)OCCO2)Nc1ccc2c(c1)OCO2`, the inhibition is 62.7% (active).

In the case of `COc1cccc(NCCC(=O)c2cccc([N+](=O)[O-])c2)c1`, the inhibition was 62.3% (active).

On to `Cc1cc(C)nc(N/N=C/c2cccc3ccccc23)n1`, for which the inhibition was -14.6%.

Regarding `Cc1nc2ccc(NC(=O)/C=C/C(=O)O)cc2nc1C`, the inhibition was 42.9%.

Take `COC(=O)C1=C(C)N(Cc2ccco2)C(=O)/C1=C\c1ccc(N(C)C)cc1`: the inhibition was 19.7%.

Regarding `O=C(N/N=C/c1c[nH]c2ccccc12)c1ccn(Cc2ccc(Cl)cc2)n1`, the inhibition is 1.6%.

As to `O=C(NC(c1ccc(Cl)cc1)c1c(O)ccc2ccccc12)c1ccccc1` (stereo unspecified), the inhibition is 27.6%.
